BAZ2B inh: inhibitors of human BAZ2B bromodomain; 360,000 compounds, 4.4% hits; Potency, µM (highest dose often 114 µM), inactives show top-dose activity change, negative = inhibition, hits mostly inhibitors; AlphaScreen BAZ2B-H3K14Ac peptide displacement; Q9UIF8; further: potency means the concentration at half of the fitted maximal effect; on the % scale 0 is the no-effect control and ±100 the full control effect; nearly all actives have a fitted effect of over 60% in size
Target sequence (Q9UIF8 whole entry, looked up): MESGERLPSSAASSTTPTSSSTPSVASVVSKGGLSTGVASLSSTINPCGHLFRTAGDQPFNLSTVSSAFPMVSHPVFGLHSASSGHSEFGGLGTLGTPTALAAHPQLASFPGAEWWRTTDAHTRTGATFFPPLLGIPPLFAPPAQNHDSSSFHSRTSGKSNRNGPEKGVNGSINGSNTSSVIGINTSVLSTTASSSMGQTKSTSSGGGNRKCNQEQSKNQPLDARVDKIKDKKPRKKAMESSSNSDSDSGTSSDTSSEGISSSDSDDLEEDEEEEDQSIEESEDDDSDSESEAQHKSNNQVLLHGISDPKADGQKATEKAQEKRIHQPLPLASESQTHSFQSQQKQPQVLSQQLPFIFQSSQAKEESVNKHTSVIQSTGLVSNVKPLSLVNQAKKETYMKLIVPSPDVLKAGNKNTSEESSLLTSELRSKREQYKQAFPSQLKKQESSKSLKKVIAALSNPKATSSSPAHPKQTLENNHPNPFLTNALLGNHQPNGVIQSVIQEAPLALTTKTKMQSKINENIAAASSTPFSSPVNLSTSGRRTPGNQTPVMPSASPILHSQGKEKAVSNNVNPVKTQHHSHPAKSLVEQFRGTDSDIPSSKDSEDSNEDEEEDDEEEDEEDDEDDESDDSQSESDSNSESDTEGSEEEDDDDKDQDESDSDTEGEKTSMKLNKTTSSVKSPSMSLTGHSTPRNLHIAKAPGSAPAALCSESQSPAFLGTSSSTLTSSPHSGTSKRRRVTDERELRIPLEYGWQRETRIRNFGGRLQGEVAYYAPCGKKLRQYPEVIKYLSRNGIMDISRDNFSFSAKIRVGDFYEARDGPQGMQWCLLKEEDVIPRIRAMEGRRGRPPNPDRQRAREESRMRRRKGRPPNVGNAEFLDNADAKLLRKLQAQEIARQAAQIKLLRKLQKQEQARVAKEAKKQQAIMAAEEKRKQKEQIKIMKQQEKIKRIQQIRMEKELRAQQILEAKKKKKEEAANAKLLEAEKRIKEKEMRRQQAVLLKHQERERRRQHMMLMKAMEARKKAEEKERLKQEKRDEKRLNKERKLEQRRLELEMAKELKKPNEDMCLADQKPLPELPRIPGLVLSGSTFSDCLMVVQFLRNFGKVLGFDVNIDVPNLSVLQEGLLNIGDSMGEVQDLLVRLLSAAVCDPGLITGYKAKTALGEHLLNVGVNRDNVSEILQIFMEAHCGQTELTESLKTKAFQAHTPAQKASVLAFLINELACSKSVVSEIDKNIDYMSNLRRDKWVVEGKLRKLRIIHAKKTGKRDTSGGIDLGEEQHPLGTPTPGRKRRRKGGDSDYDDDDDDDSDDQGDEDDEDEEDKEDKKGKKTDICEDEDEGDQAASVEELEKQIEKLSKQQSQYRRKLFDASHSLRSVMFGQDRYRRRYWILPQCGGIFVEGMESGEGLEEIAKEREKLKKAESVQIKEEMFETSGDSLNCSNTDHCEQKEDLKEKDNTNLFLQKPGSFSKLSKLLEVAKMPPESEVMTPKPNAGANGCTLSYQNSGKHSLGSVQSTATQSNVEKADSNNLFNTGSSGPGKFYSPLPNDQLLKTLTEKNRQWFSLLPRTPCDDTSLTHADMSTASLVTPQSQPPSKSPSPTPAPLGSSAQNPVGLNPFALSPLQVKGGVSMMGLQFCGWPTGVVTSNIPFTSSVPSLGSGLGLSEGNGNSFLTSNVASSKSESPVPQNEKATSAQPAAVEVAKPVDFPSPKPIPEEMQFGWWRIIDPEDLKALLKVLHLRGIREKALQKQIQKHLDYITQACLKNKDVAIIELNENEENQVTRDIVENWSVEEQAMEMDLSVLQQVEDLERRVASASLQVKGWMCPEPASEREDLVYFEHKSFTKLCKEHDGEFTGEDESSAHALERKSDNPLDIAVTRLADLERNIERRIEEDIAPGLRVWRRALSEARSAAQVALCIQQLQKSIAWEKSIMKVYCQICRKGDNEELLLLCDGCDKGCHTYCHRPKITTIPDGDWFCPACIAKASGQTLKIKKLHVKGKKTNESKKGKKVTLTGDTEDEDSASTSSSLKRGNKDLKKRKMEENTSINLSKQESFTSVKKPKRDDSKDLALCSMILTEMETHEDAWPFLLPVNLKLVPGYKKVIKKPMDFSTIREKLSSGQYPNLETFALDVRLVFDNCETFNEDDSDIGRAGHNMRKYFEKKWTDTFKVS
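AlphaScreen displacement: compounds (up to 110uM) incubated 30 min at room temperature with a preformed 50 nM BAZ2B/50 nM biotinylated H3K14Ac peptide complex in PBS pH 7.4 with Tween-20. Donor and acceptor beads at 10 ug/mL final added, 20 min light-protected before reading.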
CtBP-E1A inh: CtBP/E1A binding inhibition; activity change, % (test concentration not listed); AID 651724; AlphaScreen GST-E1A/His-CtBP binding, 1536-well; hits give low values; 340,000 compounds, 0.49% hits; in the data active means activity change below about -65%; inconclusive means mostly about -30% to -63%; further: on the % scale 0 is the no-effect control and ±100 the full control effect
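Homogeneous bead-based format: GST-tagged E1A captured on glutathione donor beads, His-tagged CtBP on nickel acceptor beads; compounds precede bead addition by 2 h at 37 °C.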
G9a block: inhibitors of human histone lysine methyltransferase G9a; Potency, µM (titrated, usually from 102 µM), without a hit: at the top dose activity, negative = inhibition, actives largely listed as inhibitors; Q96KQ7; 350,000 compounds, 8.8% hits; G9a H3K9 monomethylation, AlphaScreen, 2 h; further: potency means the concentration at half of the fitted maximal effect; on the % scale 0 is the no-effect control and ±100 the full control effect; nearly all actives have a fitted effect of over 75% in size
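AlphaScreen detection with an anti-monomethyl H3K9 antibody quantified product after a 2 h room-temperature reaction containing 500 nM biotinylated H3K9 peptide, 20 µM SAM and 20 nM enzyme, which had been preincubated 15 min with compound.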
HP1b binding inh: inhibitors of HP1-beta chromodomain binding to methylated histone tails; P83916; AlphaScreen HP1-beta / biotin-H3K9me3 peptide binding; Potency, µM (series often up to 114 µM), for the others: at the top dose activity change, negative = inhibition, actives largely listed as inhibitors; 390,000 compounds, 0.56% hits; further: potency means the concentration at half of the fitted maximal effect; nearly all actives have a fitted effect of over 70% in size
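Compound inhibition of the preformed complex between 50 nM HP1-beta and 50 nM biotinylated H3K9me3 peptide was read by AlphaScreen. Buffer was PBS pH 7.4 with 0.01% Tween-20. Incubations ran 30 min at room temperature, with 10 ug/mL donor/acceptor beads.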
JMJD2A Tudor inh: inhibitors of human JMJD2A Tudor domain. O75164. AlphaScreen JMJD2A-Tudor / H3K4me3 peptide binding. Potency, µM (series often up to 114 µM), without a hit: at the highest dose activity change, negative = inhibition, hits mostly inhibitors. 390,000 compounds, 4.4% hits; further: potency means the concentration at half of the fitted maximal effect; on the % scale 0 is the no-effect control and ±100 the full control effect; nearly all actives have a fitted effect of over 50% in size
Six1-Eya2 inh: inhibitors of human Six1/Eya2 interaction; AlphaScreen GST-Six1/His-Eya2 binding, biochemical; hits give low values; AID 651725; activity change, % (no concentration beside the values); 360,000 compounds, 0.56% hits; Q15475+O00167; in the data active means activity change below about -65%; inconclusive means mostly about -30% to -63%; further: on the % scale 0 is the no-effect control and ±100 the full control effect
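Compounds are tested against tagged Six1 and Eya2 proteins bridged by glutathione donor and nickel acceptor beads; after a one-hour incubation at 37 °C without light, AlphaScreen emission is recorded.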
Active calls of the source: *; ? = inconclusive; . = no result shown; [ ] = another dose, or the depositor's remark. Most compounds without a hit are left out; they make up all but 10% or so of the library. Unless noted, the call rests on the fitted dose curve; in most records, active means well fitted inhibition curve with a large enough effect; inconclusive means small, poorly fitted or top-dose-only effect; inactive means no such curve, though single readings can be large or run the other way.

SMILES	BAZ2B inh	CtBP-E1A inh	G9a block	HP1b binding inh	JMJD2A Tudor inh	Six1-Eya2 inh
CC1CCc2nc3ccc(S(=O)(=O)N4CCC(C(=O)NCc5ccccc5Cl)CC4)cc3c(C(=O)O)c2C1 (stereo not given)	-24.0%	-66.2*	?	33.7%	-18.9%	-73.0*
COc1cccc(CNC(=O)Cc2c(C)c3ccc(OC)c(C)c3oc2=O)c1	-2.3%	.	4.6%[59 µM]	47.5%	-18.4%	.
COc1cc(Cl)c(C)cc1NC(=O)c1sc2nc3n(c(=O)c2c1C)CCCCC3	8.4%	.	9.7%[59 µM]	14.2%	-8.2%	.
CC1=C(C(N)=O)C(c2cccc(Br)c2)n2nc(SCc3ccccc3)nc2N1 (stereo not given)	-11.3%	.	4.9%[59 µM]	13.5%	-7.5%	.
COC(=O)c1ccc(NC(=O)CSc2n[nH]c(-c3ccncc3)n2)cc1	0.0%	0.4	35.5µM*	46.2%	3.3%	-0.4
Fc1ccc(NC(=S)Nc2cccc3cnccc23)cc1	-36.4%	5.4	35.5µM*	-12.4%	-14.0%	1.0
CCCc1[nH]nc2c1C(c1ccc(O)cc1OCC)C(C#N)=C(N)O2 (stereo not given)	79.4µM*	0.1	?	5.3%	-17.8%	-29.1
S=C(Nc1ccc(Cl)cc1)Nc1cccc2cnccc12	-38.2%	-5.7	44.7µM*	-19.3%	-20.6%	-22.7
CCOc1ccccc1NC(=O)CN1C(=O)CC(c2ccc(C)c(C)c2)=Nc2ccccc21	-22.4%	.	8.6%[59 µM]	8.2%	-24.3%	.
O=C(Nc1ccccc1O)c1ccc([N+](=O)[O-])cc1	-2.9%	.	10.9%	52.9%	-11.9%	16.1
Oc1ccccc1-c1csc(-c2ccccc2)n1	76.3%	8.1	113.9%	162.0%	114.8%	25.0
COc1ccc(CCNC(=O)Nc2ccccc2[N+](=O)[O-])cc1	-14.9%	-1.4	50.1µM*	-15.8%	-32.0%	-0.8
CCn1c(CC(=O)Nc2cccc(Cl)c2Cl)nnc1SCCOc1ccc(OC)cc1	-7.2%	-5.2	25.1µM*	25.8%	?	-1.9
COc1ccc(NC(=O)N2CCC(n3c(C)nc4cccnc43)CC2)cc1OC	-9.2%	.	6.8%[59 µM]	24.9%	-1.0%	.
Nc1c(C(=O)Nc2cccc(C(=O)O)c2)sc2nc3c(cc12)CCCC3	-3.6%	?	44.7µM*	34.5%	-23.5%	-23.7
COc1ccccc1CN(C)CC(=O)Nc1cccc(S(=O)(=O)N2CCCC2)c1	.	5.2	.	-16.9%	0.794µM*	-3.7
COc1cc2c(cc1OC)CN(C(=O)CCc1c[nH]c3ccccc13)[C@H](C(=O)O)C2	-18.2%	.	70.8µM*	34.0%	-3.0%	-2.6
Nc1ncnc2n[nH]c(Nc3ccc(F)cc3)c12	.	.	-7.3%[59 µM]	.	.	.
O=S(=O)(N/N=C\c1cccnc1)c1ccccc1	-1.4%	7.2	10µM*	30.4%	-17.9%	10.9
CC(C)CCn1c(O)c(N=Nc2ccccn2)c2ccccc21	-1.3%	12.2	31.9%[59 µM]	63.9%	-9.5%	15.6
CCOCC(=O)Nc1cc(S(=O)(=O)N2CCOCC2)ccc1N1CCCCC1	?	0.0	7.08µM*	?	89.1µM*	-5.2
O=C(NCc1ccc(Cl)cc1)c1cnc2sc(N3CCCCCC3)nn2c1=O	-2.8%	.	11.5%[59 µM]	-13.3%	-17.0%	.
CCC(CO)Oc1cc(NCc2cccnc2)c2ncn(C(C)C)c2c1 (stereo not given)	.	-15.3	.	10.1%	79.4µM*	7.0
Cc1oc2ncn(CC(C)C)c(=O)c2c1C(=O)NCCCN1CCCCC1C (stereo not given)	4.3%[57.1 µM]	.	-0.6%[59 µM]	6.1%	-8.7%	.
O=c1c2oc3ccccc3c2n(Cc2ccc(Cl)cc2)c(=O)n1Cc1ccco1	?	.	-24.6%[59 µM]	-12.2%	-13.9%	.
O=C(COC(=O)c1cccc(C(=O)OCC(=O)NC2CCCCC2)n1)NC1CCCCC1	11.8%	0.0	50.1µM*	28.7%	?	21.7
Nc1[nH]c(=O)nc(Nc2ccccc2)c1N=O	.	-65.8*	.	34.1%	35.5µM*	?
CC(C)CC(=O)N1CCN(Cc2ccccc2[N+](=O)[O-])CC1	25.1µM*	18.5	14.1µM*	31.6µM*	1.26µM*	5.2
COc1ccc(-c2cc(C(F)F)n3ncc(C(=O)Nc4c(C)n(C)n(-c5ccccc5)c4=O)c3n2)cc1	-8.3%	.	-4.1%	18.5%	0.0%[11.4 µM]	-5.2

Screens deposited in PubChem BioAssay by National Center for Advancing Translational Sciences (NCATS).
